From PubChem BioAssay
An excerpt weighted towards active compounds, which were near 4% of everything screened.
MazEF act: MazEF (E. coli) toxin RNase activation; P0AE70; FAM/BHQ RNA-DNA oligo cleavage fluorescence, 5 h; activation, % at 20 µM; 350,000 tested, 0.32% active; AID 504720; in the data active = activation above about 50%
Target sequence (P0AE70 whole entry, looked up): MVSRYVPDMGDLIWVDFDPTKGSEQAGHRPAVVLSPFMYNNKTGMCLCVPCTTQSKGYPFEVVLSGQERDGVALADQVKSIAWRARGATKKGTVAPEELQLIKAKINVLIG
Mtb bLac sens: beta-lactam sensitization of Mtb H37Rv; M. tuberculosis H37Rv growth with meropenem, percent inhibition; inhibition, % at 25 µM; 330,000 tested, 0.27% active; call rule not given here;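 note: growth measured after seven days incubation then overnight dye step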
CCHFV vOTU inh: CCHFV vOTU protease inhibition. Pep-AMC fluorescence. inhibition, % at 11.5 µM. 370,000 tested, 0.55% active. AID 651958; in the data active = inhibition above about 30%
GDH-TPI counter-1: GDH-TPI coupled enzyme inhibition counter-screen | GDH-TPI coupled enzyme counterscreen, NADH absorbance | inhibition, % at 4.8 µM | 360,000 tested, 1.2% active | AID 588335; in the data active = inhibition above about 30%
FBA Mtb inh: Mtb fructose-bisphosphate aldolase inhibition. 360,000 tested, 2.3% active. AID 588726. P9WQA3. purified M. tuberculosis FBA, fluorescence read-out. inhibition, % at 1 µM
Target sequence (P9WQA3 whole entry, looked up): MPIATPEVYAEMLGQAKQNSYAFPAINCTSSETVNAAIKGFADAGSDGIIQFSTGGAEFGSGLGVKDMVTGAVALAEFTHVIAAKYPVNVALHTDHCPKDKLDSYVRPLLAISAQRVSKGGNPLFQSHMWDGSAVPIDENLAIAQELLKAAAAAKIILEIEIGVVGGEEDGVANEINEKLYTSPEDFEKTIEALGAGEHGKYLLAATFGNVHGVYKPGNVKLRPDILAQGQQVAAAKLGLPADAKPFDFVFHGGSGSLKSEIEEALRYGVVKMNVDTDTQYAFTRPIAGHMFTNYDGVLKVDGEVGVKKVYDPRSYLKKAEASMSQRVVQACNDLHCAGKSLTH
Mtb FBA inh conf: confirmation of M. tuberculosis fructose-bisphosphate aldolase inhibitors; shares compounds with FBA Mtb inh; purified M. tuberculosis FBA, fluorescence read-out; inhibition, % at 1 µM; 5,600 tested, 78% active; AID 651616
GDH-TPI counter-2: inhibits GDH-TPI coupling enzymes, flagging Mtb FBA hits; shares compounds with FBA Mtb inh; GDH-TPI coupled enzyme counterscreen, fluorescence; inhibition, % at 1 µM; 5,600 tested, 81% active; AID 652141; in the data active = inhibition above about 10%
GDH-TPI DR: inhibits GDH-TPI coupling enzymes in dose response; shares compounds with FBA Mtb inh; GDH-TPI coupled enzyme assay, fluorescence, artifact counterscreen; IC50, µM; 170 tested, 79% active; AID 652145; call rule not given here
Each line names hits and unclear results; the compound was inactive in the other large screens (follow-up assays come after a bar, where shown). Cut-off read from the data, not from the text of the source, unless noted: active = inhibition above about 27%; inactive = the rest.

CCOc1ccc(C(C(=O)NC(C)(C)C)N(CCOC)C(=O)CCC(=O)Nc2ccccn2)cc1 (stereo not given)	FBA Mtb inh 40 | Mtb FBA inh conf 60 | GDH-TPI counter-2 53
Cc1oc2c(c(C)cc3oc(=O)c(CC(=O)N[C@@H](CC(C)C)C(=O)O)c(C)c32)c1C	FBA Mtb inh 31 | Mtb FBA inh conf 85 | GDH-TPI counter-2 64
COC(=O)[C@]12C[C@H](CC(=O)NCc3cccc4ccccc34)C(=O)N(Cc3ccccc3)C1=C[C@H](COCc1ccccc1)O[C@@H]2C	none (no result: MazEF act, Mtb bLac sens, GDH-TPI counter-1, FBA Mtb inh)
COc1ccc(CNC(=S)Nc2ccc3nc(N4CCOCC4)cc(C)c3c2)cc1	FBA Mtb inh 31 | Mtb FBA inh conf 33 | GDH-TPI counter-2 28
Cc1cc(=O)oc2c(C)c(OCC(=O)N3CCC(C(=O)O)(c4ccccc4)CC3)ccc12	FBA Mtb inh 35 | Mtb FBA inh conf inactive | GDH-TPI counter-2 inactive
COc1ccc(/C=C/C(=O)OCC(=O)NC2CCCCCC2)cc1	none (no result: Mtb bLac sens)
Cc1ccc(C2CCC3(CCC(=O)N3CCO)CC2)cc1 (stereo not given)	none (no result: MazEF act, Mtb bLac sens, GDH-TPI counter-1, FBA Mtb inh)
Cc1oc2ccc(O)cc2c1C(=O)c1ccccc1	none
CCCCc1cc(=O)oc2cc(C)cc(OC(C)C(=O)NCc3cccnc3)c12 (stereo not given)	FBA Mtb inh 56 | Mtb FBA inh conf 55 | GDH-TPI counter-2 43
CN(c1ccccc1)S(=O)(=O)c1nnc(NC(=O)c2ccco2)s1	none
Cc1cc(OC(C)C(=O)NCC2CCC(C(=O)O)CC2)c2c(C)cc(=O)oc2c1 (stereo not given)	FBA Mtb inh 86 | Mtb FBA inh conf 195 | GDH-TPI counter-2 190
CC(=O)Nc1cccc(-c2nc3ccccc3s2)c1	none
Cc1cc(=O)oc2cc(NC(=O)c3cccc(S(C)(=O)=O)c3)ccc12	FBA Mtb inh 34 | Mtb FBA inh conf 79 | GDH-TPI counter-2 62
NNC(=O)c1cc(-c2cccs2)nc2ccccc12	FBA Mtb inh 44 | Mtb FBA inh conf 110 | GDH-TPI counter-2 92
COc1ccc(C2Nc3ccccc3C(=O)N2Cc2ccccc2)cc1COc1ccccn1 (stereo not given)	FBA Mtb inh 78 | Mtb FBA inh conf 64 | GDH-TPI counter-2 54
Cn1c2ccccc2c2cc(C(=O)N3CCN(CCO)CC3)sc21	FBA Mtb inh 29 | Mtb FBA inh conf 122 | GDH-TPI counter-2 90
COc1cccc(-c2csc(NNC(=O)c3cccs3)n2)c1	FBA Mtb inh 64 | Mtb FBA inh conf 28 | GDH-TPI counter-2 14
Cc1oc2c(CN3CCOCC3)c(O)ccc2c(=O)c1-c1ccc(Br)cc1	FBA Mtb inh 68 | Mtb FBA inh conf inactive | GDH-TPI counter-2 inactive
COc1ccc(-c2[nH]nc3oc(=O)cc(C)c23)cc1	FBA Mtb inh 43 | Mtb FBA inh conf inactive | GDH-TPI counter-2 inactive | GDH-TPI DR 3.4
O=C(NCc1ccccn1)c1cc(-c2ccc(-c3ccccc3)cc2)nc2ccccc12	FBA Mtb inh 37 | Mtb FBA inh conf inactive | GDH-TPI counter-2 15
CCOc1cccc(/C=N/Nc2nc(N3CCCC3)nc(N3CCCC3)n2)c1O	none (no result: Mtb bLac sens)
CCCC(=O)N1CCC(NS(=O)(=O)c2ccc3c(c2)CCN3C(C)=O)CC1	none (no result: MazEF act, Mtb bLac sens, GDH-TPI counter-1, FBA Mtb inh)
CCOC(=O)c1ccc(NC(=O)NCc2ccc(OC)cc2)cc1	none
COC(=O)C1CN(C2CCCC2)CCS(=O)(=O)N1Cc1cn(Cc2ccc(Cl)cc2)nn1 (stereo not given)	none (no result: MazEF act, Mtb bLac sens, GDH-TPI counter-1, FBA Mtb inh)
COc1ccc(Nc2oc(-c3ccccc3F)nc2C#N)cc1	none
O=C(CN1CCCCCC1)NCC1CCCO1 (stereo not given)	FBA Mtb inh 97 | Mtb FBA inh conf 80 | GDH-TPI counter-2 73
Nc1nccc(/C=C/c2ccc(Cl)cc2)n1	FBA Mtb inh 30 | Mtb FBA inh conf 84 | GDH-TPI counter-2 49
O=C(NC1CCCCN(Cc2ccc(Cl)cc2)C1=O)c1ccc2ccccc2c1 (stereo not given)	none (no result: MazEF act, Mtb bLac sens, GDH-TPI counter-1, FBA Mtb inh)
Nc1nc(N2CCCCC2)nc2ccccc12	FBA Mtb inh 31 | Mtb FBA inh conf 44 | GDH-TPI counter-2 37
